Source: PubChem
aSyn 5UTR inh – MLPCN primary screen, SNCA 5' untranslated region. alpha-synuclein 5'UTR reporter, inhibitor activity. inhibition, % (tested at 7.5 µM). 300,000 tested, 0.82% active. AID 1813, 2009; in the data active means inhibition above about 60%; inconclusive means no clear call, values can overlap the other calls;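 further: H4 neuroglioblastoma cells stably carrying SNCA 5'UTR luciferase fusion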
KLF5 inh – KLF5 expression inhibitors, primary screen, DLD-1 cells, luminescence; DLD-1 KLF5 promoter-luciferase reporter; 290,000 tested, 0.23% active; inhibition, % at 5 µM;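 active means inhibition above a per-plate limit of that plate's mean compound inhibition plus 3 SD, cut at about 60% in these data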;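 further: higher means less KLF5 promoter-driven luciferase light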
Ba/F3 V617F tox – reduced viability of JAK2V617F-dependent Ba/F3 cells, primary screen, JAK2V617F inhibitor project, cell-based, Ba/F3 EpoR-JAK2V617F, luminescence; inhibition, % at 5.6 µM; ATP luminescence; 220,000 tested, 1.1% active; AID 1446, 2008;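 active means inhibition above the campaign mean plus 3 SD over all tested compounds, cut at about 24% in these data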;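 further: cytokine-independent growth of Ba/F3 cells driven by EpoR plus mutant JAK2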
IEC-6 tox – cytotoxicity in IEC-6 intestinal epithelial cells, primary screen, cytotoxicity control for KLF5 inhibitor project, cell-based, luminescence; 290,000 tested, 0.78% active; AID 1825, 2009; IEC-6 cytotoxicity, luminescence viability; inhibition, % at 5 µM; in the data active means inhibition above about 22%
APP transl inh – inhibitors of APP translation via 5'UTR reporter, primary screen, APP 5'UTR luciferase, SH-SY5Y cells; 190,000 tested, 0.82% active; inhibition, % at 2 µM; SH-SY5Y APP 5'UTR-luciferase reporter, luminescence;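 active means inhibition above a set limit, derived from the sample mean plus 3 SD, cut at about 45% in these data; inconclusive means one replicate passes the limit while the other fails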
BaF3 tox – parental Ba/F3 cell viability inhibition, counter-screen for JAK2V617F inhibitor project, murine pro-B, CellTiter-Glo luminescence | CellTiter-Glo ATP luminescence | inhibition, % at 5.6 µM | 220,000 tested, 1.1% active | AID 1486, 2009;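 active means inhibition above a per-campaign cutoff, the mean inhibition of all tested compounds plus 3 SD, cut at about 27% in these data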
BaF3 parental 2 – parental Ba/F3 cell viability inhibition, counter-screen for JAK2V617F inhibitor project, murine pro-B, CellTiter-Glo luminescence. shares compounds with Ba/F3 V617F tox. cells kept alive by added IL-3. inhibition, % at 5.6 µM. 580 tested, 31% active. AID 1520, 2009;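 active means cell growth inhibition above the hit limit set in the earlier mutant JAK2 cell screen, cut at about 27% in these data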
JAK2V617F confrm – viability loss in Ba/F3 EpoR-JAK2V617F cells, confirmation, JAK2V617F inhibitor project, cell-based, luminescence, triplicate. inhibition, % at 5.6 µM. shares compounds with Ba/F3 V617F tox. 580 tested, 66% active. CellTiter-Glo luminescence;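 active means mean inhibition above the hit cutoff derived in the earlier primary screen, cut at about 25% in these data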;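 further: higher means lower luminescence from reduced cell ATP and viability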
Each line names hits and unclear results; the compound was inactive in the other large screens (follow-up assays come after a bar, where shown). Only some compounds are listed: those with a hit (about 2.1% of all), similar ones and a draw of the others.

c1cc2n(c1)-c1c(ccc3c1OCO3)CNC2c1ccc2c(c1)OCO2 (stereo not drawn)	none
Cc1ccc(C[n+]2c(-c3ccc(C)cc3)cc(-c3ccc(C)cc3)cc2-c2ccc(C)cc2)cc1	aSyn 5UTR inh 95 (no result: KLF5 inh, Ba/F3 V617F tox, IEC-6 tox, APP transl inh, BaF3 tox)
C[N+]12CCC(CC1)C(=C(c1ccccc1)c1ccccc1)C2	none
CN1CCN2c3ccc(N)cc3CC3(C(=O)NC(=O)NC3=O)C2C1 (stereo not drawn)	none (no result: APP transl inh)
Cc1nn(CCC#N)c2c1P(=S)(N1CCCC1)OC(c1ccc(F)cc1)=N2 (stereo not drawn)	none
COC(=O)c1cn(C(=O)c2cccc3ccccc23)c2ccccc12	none (no result: APP transl inh)
OC(CN1CCCCC1)c1c[nH]c2ccccc12 (stereo not drawn)	none (no result: Ba/F3 V617F tox, APP transl inh, BaF3 tox)
Cc1ccc(-c2cc(-c3ccc(C)cc3)[n+](-c3ccc(C(=O)O)cc3)c(-c3ccc(C)cc3)c2)cc1	none (no result: KLF5 inh, Ba/F3 V617F tox, IEC-6 tox, APP transl inh, BaF3 tox)
Oc1cccc2cccnc12	IEC-6 tox 37 (no result: Ba/F3 V617F tox, APP transl inh, BaF3 tox)
CNc1ccc2oc(C[C@H]3O[C@@]4(CC[C@H]3C)O[C@H]([C@H](C)C(=O)c3ccc[nH]3)[C@H](C)C[C@H]4C)nc2c1C(=O)O	aSyn 5UTR inh 117 (no result: KLF5 inh, Ba/F3 V617F tox, IEC-6 tox, APP transl inh, BaF3 tox)
Cc1nc2cc(-c3ccccc3)nn2c(C)c1CCC(=O)N1CCC2(CC1)OCCO2	aSyn 5UTR inh 79
CCN1CC=C(c2c[nH]c3ccccc23)CC1	Ba/F3 V617F tox 87, BaF3 tox 73
Cc1ccc(C2C(=O)NC(=O)NC2=O)cc1	none (no result: KLF5 inh, Ba/F3 V617F tox, IEC-6 tox, APP transl inh, BaF3 tox)
COc1cc(CN2CCN(c3cc(C)ccc3C)CC2)ccc1O	Ba/F3 V617F tox 35, BaF3 tox 50
CC[N+]12CCC(CC1)C(=C(c1ccccc1)c1ccccc1)C2	BaF3 tox 29
CN(C)C(Cc1ccccc1)C(=O)c1ccccc1 (stereo not drawn)	BaF3 tox 34
Cc1cc([N+](=O)[O-])c2ccccc2[n+]1[O-]	aSyn 5UTR inh 127, KLF5 inh 71, Ba/F3 V617F tox 100, IEC-6 tox 101, BaF3 tox 106 (no result: APP transl inh)
CCCCCn1c(=O)c(C(=O)Nc2cnccn2)c(O)c2ccccc21	aSyn 5UTR inh 98
CCCC1=C(C(=O)OCC)C2(C(=O)Nc3ccccc32)C(C#N)=C(N)O1 (stereo not drawn)	none
COCCCn1c(N)c(C(=O)OCCOC)c2nc3ccccc3nc21	none
CN1CCN(c2ccc([N+](=O)[O-])c3no[n+]([O-])c23)CC1	aSyn 5UTR inh 98, Ba/F3 V617F tox 99, IEC-6 tox 90, BaF3 tox 107 (no result: APP transl inh)
Cc1nc2ccccc2c(=O)n1-c1ccccc1[N+](=O)[O-]	none
COc1cccc(OP(=O)(Nc2ccccc2)Oc2cccc(OC)c2)c1	none (no result: Ba/F3 V617F tox, APP transl inh, BaF3 tox)
CCOC(=O)c1c(N)n(CCCOC(=O)c2ccco2)c2nc3ccccc3nc12	aSyn 5UTR inh 114
CC(C)[C@]12O[C@H]1[C@@H]1O[C@]13[C@]1(O[C@H]1C[C@H]1C4=C(CC[C@@]13C)C(=O)OC4)[C@@H]2O	aSyn 5UTR inh 124, KLF5 inh 104, Ba/F3 V617F tox 99, IEC-6 tox 97, BaF3 tox 105 (no result: APP transl inh)
CCOC(=O)c1ccc2c(c1)n(Cc1ccccc1)c(C)[n+]2CC	BaF3 tox 27
CC[n+]1c(SC)ccc2cc(OC)ccc21	Ba/F3 V617F tox 85, BaF3 tox 84
CCc1ccccc1NC(=O)CNCc1ccccc1	none
COc1cc(C=C2C(=O)NC(=O)NC2=O)ccc1OS(=O)(=O)c1ccccc1[N+](=O)[O-]	none (no result: Ba/F3 V617F tox, APP transl inh, BaF3 tox)
CC1CN(c2ccc([N+](=O)[O-])c(N3CCCCC3)c2)CCN1 (stereo not drawn)	none (no result: APP transl inh)
O=C1C2CCCN2C(c2cccnc2)N1c1nccs1 (stereo not drawn)	none
COc1ccc(C2NCc3ccc4c(c3-n3cccc32)OCO4)cc1O (stereo not drawn)	aSyn 5UTR inh inconclusive, Ba/F3 V617F tox 75, IEC-6 tox 74, APP transl inh 94, BaF3 tox 73
O=C(O)c1[nH]c(=O)[nH]c(=O)c1F	Ba/F3 V617F tox 64 (no result: APP transl inh) | BaF3 parental 2 inactive | JAK2V617F confrm 67
CCCCCn1c(=O)c(C(=O)Nc2ccccc2S(N)(=O)=O)c(O)c2ccccc21	aSyn 5UTR inh 69
C=CC(C)C(C(=O)c1ccccc1)N(C)C (stereo not drawn)	Ba/F3 V617F tox 27, BaF3 tox 31 (no result: aSyn 5UTR inh)
C=CCn1c(O)c(C(C)=NC2CCN(Cc3ccccc3)CC2)c(=O)[nH]c1=O	none (no result: APP transl inh)
O=C(/C=C/c1c[nH]c2ccccc12)c1c(O)n(CCc2ccccc2)c(=O)[nH]c1=O	BaF3 tox 34 (no result: APP transl inh)
CNCCc1nc(N)n[nH]1	none
CC12CC[C@H]3[C@@H](CCC4(O)C[C@H](O)CCC34/C=N/NC(=O)Cc3ccccc3)C1(O)CCC2C1=CC(=O)OC1 (stereo partly drawn)	none
COc1ccc(CCNCc2c(OC)ccc3ccccc23)cc1	none (no result: Ba/F3 V617F tox, APP transl inh, BaF3 tox)
C=Cn1ccnc1P(=S)(c1nccn1C=C)C1CCCCC1	none
Nc1ccccc1-[n+]1c(-c2ccccc2)cc(-c2ccccc2)cc1-c1ccccc1	Ba/F3 V617F tox 49, BaF3 tox 52 (no result: APP transl inh)
COc1ccc(Oc2cc(NC(=O)c3nn(C)cc3[N+](=O)[O-])cc([N+](=O)[O-])c2)cc1	Ba/F3 V617F tox 63, APP transl inh 95, BaF3 tox 42
c1ccc2cc(C3N4CCCN34)ccc2c1 (stereo not drawn)	none
CC(=O)O[C@@H]1/C=C/[C@](C)(O)C[C@@H](C)C/C=C/[C@H]2[C@H](O)C(C)=C(C)[C@H]3[C@H](Cc4ccccc4)NC(=O)[C@@]123	aSyn 5UTR inh 117 (no result: KLF5 inh, Ba/F3 V617F tox, IEC-6 tox, APP transl inh, BaF3 tox)
c1cncc(CNC2CCCCC2)c1	none (no result: Ba/F3 V617F tox, APP transl inh, BaF3 tox)
CCOc1cc2c(cc1OCC)-n1cccc1C(c1ccccc1O)NC2 (stereo not drawn)	none (no result: Ba/F3 V617F tox, APP transl inh, BaF3 tox)
C[C@H]1C/C=C/[C@H]2[C@H](O)[C@H](C)[C@@](C)(O)[C@H]3[C@H](Cc4ccccc4)NC(=O)[C@]32[C@H](O)/C=C/[C@](C)(O)C1	none (no result: KLF5 inh, Ba/F3 V617F tox, IEC-6 tox, APP transl inh, BaF3 tox)
CC12CC[C@H]3[C@@H](CCC4(O)C[C@H](O)CCC34/C=N/NC(=O)c3ccccc3[N+](=O)[O-])C1(O)CCC2C1=CC(=O)OC1 (stereo partly drawn)	aSyn 5UTR inh 117 (no result: Ba/F3 V617F tox, APP transl inh, BaF3 tox)
C[N+]1=C(/C=C/Nc2ccccc2)C(C)(C)c2ccccc21	Ba/F3 V617F tox 59, BaF3 tox 61
O=C1C2CCCC1C(N1CCCCC1)CC2 (stereo not drawn)	none (no result: Ba/F3 V617F tox, APP transl inh, BaF3 tox)
